Compound activity: PubChem BioAssay, National Center for Advancing Translational Sciences (NCATS)
Most compounds without a hit are left out; they make up all but 19% or so of the library.
HT1080 IDH1KD tx: qHTS for induction of synthetic lethality in tumor cells producing 2HG: qHTS for the HT-1080-IDH1KD cell line; HT-1080 IDH1 knockdown viability, ATP luminescence, 48 h; Potency, µM (titrated, usually from 46.1 µM), most hits filed as cytotoxic; 2% of 360,000 active
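Viability of IDH1-knockdown HT-1080 fibrosarcoma cells was assessed by CellTiter-Glo after 48 h at 37 °C with titrated compound; concentration-effect curves were classified by fit quality and response size.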
DT40 TDP1 no CPT: qHTS for Inhibitors of human tyrosyl-DNA phosphodiesterase 1 (TDP1): qHTS in cells in absence of CPT | DT40 Tdp1-/- hTDP1 cells, no CPT, ATP luminescence, 48 h | Potency, µM (highest dose often 46.2 µM), actives largely listed as inhibitors | 15% of 420,000 active | AID 686978, 2013; note: nearly all actives have a fitted effect of over 55% in size
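Luminescent ATP content (CellTiter-Glo) served as the growth readout. Knockout chicken DT40 cells expressing human TDP1 were exposed to compounds without camptothecin for a minimum 48 hr at 37 °C.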
IL-1B inflam inh: qHTS for Inhibitors of Inflammasome Signaling: IL-1-beta AlphaLISA Primary Screen; THP-1 LPS/ATP IL-1B secretion, AlphaLISA, 16 h; stronger effect = lower value; activity change, % at 57.5 µM; 4.7% of 360,000 active; in the data active = activity change below about -50%; inconclusive = mostly about -30% to -49%
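Secreted IL-1B measured by AlphaLISA bead assay after 16 h compound exposure of THP-1 cells; compounds (final up to 57.5 uM) added 1 h before LPS (250 ng/mL) and ATP (1.25 mM) stimulation; lower signal means less secretion.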
TDP1 cell CPT: qHTS for Inhibitors of human tyrosyl-DNA phosphodiesterase 1 (TDP1): qHTS in cells in presence of CPT | chicken DT40 Tdp1-/-;hTDP1 cells + 20 nM CPT, ATP luminescence, 48 h | 12% of 420,000 active | Potency, µM (top dose mostly 46.2 µM), usual class: inhibitors | AID 686979, 2013; note: nearly all actives have a fitted effect of over 55% in size
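Cell growth measured by CellTiter-Glo luminescence after a minimum 48 h, 37 C compound exposure with 20 nM CPT in Tdp1-knockout DT40 cells stably expressing hTDP1, seeded 400/well; qHTS titration format.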
HT1080-NT tox: qHTS for induction of synthetic lethality in tumor cells producing 2HG: qHTS for the HT-1080-NT fibrosarcoma cell line | HT-1080-NT fibrosarcoma viability, CellTiter-Glo ATP luminescence, 48 h | Potency, µM (titrated, usually from 46.1 µM), hits mostly cytotoxic | 1.6% of 360,000 active;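 note: NT is the 2HG producing partner of a matched IDH1 knockdown line; nearly all actives have a fitted effect of over 55% in size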
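HT-1080-NT fibrosarcoma cells (2HG-overproducing), 750 cells/well in RPMI with 5% FBS, dosed after 2 h and incubated 48 h at 37C. CellTiter-Glo luminescence normalized to DMSO and no-cell wells; concentration-response curves fitted and classed.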
Each line names hits and unclear results; the compound was inactive in the other large screens. Unless noted, calls come from the whole dose curve; as a rule, active = well fitted curve in the direction sought with a large enough effect; inconclusive = small, poorly fitted or top-dose-only effect, or another doubt; inactive = no such curve, though single readings can be large; an effect the other way counts as inactive or inconclusive.

COc1ccccc1CCc1nnc(CCC(=O)N(C)Cc2ccncc2C)o1	DT40 TDP1 no CPT inconclusive
O=C(NNC(=O)C1CCC(C(=O)NNC(=O)c2cccs2)CC1)c1cccs1 (stereo not drawn)	none
COc1ccc(N2C(N)=C(C#N)C(c3ccsc3)C3=C2CCCC3=O)c(OC)c1 (stereo not drawn)	none
Cc1ccc(C(=O)OCC(=O)NCc2ccccc2)cc1S(=O)(=O)N1CCCCC1	DT40 TDP1 no CPT inconclusive, TDP1 cell CPT 14.6µM
O=C1/C(=C/c2ccccn2)SC(=S)N1Nc1ncc(C(F)(F)F)cc1Cl	DT40 TDP1 no CPT inconclusive, TDP1 cell CPT 8.2µM
Cc1csc(NC(=O)c2ccc(C)c([N+](=O)[O-])c2)n1	DT40 TDP1 no CPT 16µM, TDP1 cell CPT inconclusive
CC1(c2ccccc2)NC(=O)N(CC(=O)Nc2nc(-c3ccccn3)cs2)C1=O (stereo not drawn)	DT40 TDP1 no CPT 15µM, TDP1 cell CPT 23µM
COc1cc(NC(=O)C2CC(c3ccc(Cl)cc3)=NO2)cc(OC)c1OC (stereo not drawn)	DT40 TDP1 no CPT inconclusive
COC(=O)[C@]12CCCCC=C1N(CCC1=CCCCC1)C(=O)[C@H](CC(=O)NCc1ccc(C)o1)C2	HT1080 IDH1KD tx inconclusive, DT40 TDP1 no CPT inconclusive, TDP1 cell CPT inconclusive
COC(=O)c1ccc(N2CCN(S(=O)(=O)c3ccc(C)cc3)CC2)c([N+](=O)[O-])c1	DT40 TDP1 no CPT 20.6µM, TDP1 cell CPT 18.4µM
COc1ccc(C[C@H]2CN3C(=NC[C@@H]3Cc3ccccc3)N2CCNC(=O)CCC2CCCCC2)cc1	HT1080 IDH1KD tx inconclusive, DT40 TDP1 no CPT 16.4µM, TDP1 cell CPT 13µM, HT1080-NT tox inconclusive
CCCC[C@@H]1C[C@H]1[C@@H](NC(=O)c1ccco1)c1ccccc1C(F)(F)F	DT40 TDP1 no CPT inconclusive, TDP1 cell CPT inconclusive
CN(CC(=O)Nc1ccc(Cl)cc1F)C1CCS(=O)(=O)C1 (stereo not drawn)	none
O=C(CN1C(=O)NC2(CCCC2)C1=O)OCCOc1ccccc1	TDP1 cell CPT inconclusive
O=C(O)c1ccccc1C(=O)NCc1ccccc1	none
CCCCOc1ccc(S(=O)(=O)NCc2csc(C)n2)cc1	DT40 TDP1 no CPT 23µM, IL-1B inflam inh inconclusive, TDP1 cell CPT 13µM, HT1080-NT tox inconclusive
COc1ccc(Cc2nc3ccc(C(=O)NCCc4ccncc4)cc3o2)cc1OC	none
COc1ccc(CN2CCC(N(CCc3ccccc3)Cc3ccccc3)CC2)c(OC)c1	HT1080 IDH1KD tx inconclusive, DT40 TDP1 no CPT 23µM, IL-1B inflam inh -94, TDP1 cell CPT 23µM, HT1080-NT tox inconclusive
COC(=O)C1=C(C)NC(C)=C(C(=O)OC)C1c1ccc(-c2cccc([N+](=O)[O-])c2)o1	HT1080 IDH1KD tx inconclusive, DT40 TDP1 no CPT inconclusive, IL-1B inflam inh inconclusive, TDP1 cell CPT inconclusive
CC(=O)c1cccc(NC(=O)c2nc3ccccc3n(C)c2=O)c1	DT40 TDP1 no CPT 10µM, TDP1 cell CPT 15µM (no result: HT1080 IDH1KD tx, IL-1B inflam inh, HT1080-NT tox)
Cc1ccc(C(=O)N2CC(=O)Nc3ccc(F)cc3C2c2ccccc2)cc1 (stereo not drawn)	none
Cc1ccc(N(Cc2ccccc2)C(=O)c2ccc(F)c(S(=O)(=O)N3CCOCC3)c2)cc1	DT40 TDP1 no CPT 23µM, TDP1 cell CPT inconclusive
COc1cc(O)c(C(CCN2CCN(c3ccccc3)CC2)c2ccc(N(C)C)cc2)c(OC)c1 (stereo not drawn)	DT40 TDP1 no CPT 20.6µM, IL-1B inflam inh inconclusive, TDP1 cell CPT 13µM
COc1ccccc1NC(=O)CCc1nc(-c2cccs2)no1	none
O=[N+]([O-])c1cc(-c2nnc(Nc3ccc(O)cc3)c3ccccc23)ccc1N1CCOCC1	HT1080 IDH1KD tx inconclusive, DT40 TDP1 no CPT 15µM, TDP1 cell CPT 16µM, HT1080-NT tox inconclusive (no result: IL-1B inflam inh)
COc1ccc(NC(=O)C2(C)Cc3c(-c4cccc(C(N)=O)c4)ccnc3O2)cc1 (stereo not drawn)	HT1080 IDH1KD tx inconclusive, DT40 TDP1 no CPT 3.7µM, TDP1 cell CPT 3.7µM, HT1080-NT tox inconclusive
COc1ccc(CC(=O)Nc2cc3oc4ccccc4c3cc2OC)cc1	DT40 TDP1 no CPT inconclusive, IL-1B inflam inh inconclusive, TDP1 cell CPT inconclusive
COc1cc2oc(=O)c(CC(=O)NCCc3ccccc3F)c(C)c2cc1OC	none (no result: HT1080 IDH1KD tx, IL-1B inflam inh, HT1080-NT tox)
COc1ccc(C2(c3ccc(OC)cc3)NC(=O)N(CC(=O)N(C)C3CCC(C)CC3)C2=O)cc1 (stereo not drawn)	IL-1B inflam inh -56
COc1c(O)ccc(/C=C(\C#N)c2nc3ccccc3[nH]2)c1[N+](=O)[O-]	DT40 TDP1 no CPT inconclusive
CC(=O)N(Cc1ccco1)C1(C(=O)NC2CCCCC2)CCCCC1	DT40 TDP1 no CPT inconclusive, TDP1 cell CPT inconclusive
CC(Sc1cn(CCNC(=O)c2ccccc2F)c2ccccc12)c1ccccc1 (stereo not drawn)	DT40 TDP1 no CPT 21µM, TDP1 cell CPT inconclusive (no result: HT1080 IDH1KD tx, IL-1B inflam inh, HT1080-NT tox)
Cc1ccc(-n2c(C)cc(/C=N/NC(=O)c3ccncc3)c2C)cc1	HT1080 IDH1KD tx inconclusive, TDP1 cell CPT inconclusive
Nc1cccc(N2C(=O)c3cccc4c(N)ccc(c34)C2=O)c1	DT40 TDP1 no CPT inconclusive
